Among all 310,000 compounds or so, about 14,000 (4.5%) showed an effect of 50% or more. The effect is printed as a negative number. The list comes from a sample in which strong results are over-represented; it also holds similar structures and randomly drawn compounds.

The text below walks through data of article PMC4336329 (PLoS ONE, 2015).
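Note: peak tail current of the secondary pulse compared with the same well before compound.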

The target of the test is human ether-à-go-go-related gene (hERG) potassium channel (human, UniProt Q12809). Description: primary screen, population patch clamp on CHO cells stably expressing hERG; higher = less effect of the substance.
human ether-à-go-go-related gene (hERG) potassium channel, sequence (Q12809 whole entry, looked up): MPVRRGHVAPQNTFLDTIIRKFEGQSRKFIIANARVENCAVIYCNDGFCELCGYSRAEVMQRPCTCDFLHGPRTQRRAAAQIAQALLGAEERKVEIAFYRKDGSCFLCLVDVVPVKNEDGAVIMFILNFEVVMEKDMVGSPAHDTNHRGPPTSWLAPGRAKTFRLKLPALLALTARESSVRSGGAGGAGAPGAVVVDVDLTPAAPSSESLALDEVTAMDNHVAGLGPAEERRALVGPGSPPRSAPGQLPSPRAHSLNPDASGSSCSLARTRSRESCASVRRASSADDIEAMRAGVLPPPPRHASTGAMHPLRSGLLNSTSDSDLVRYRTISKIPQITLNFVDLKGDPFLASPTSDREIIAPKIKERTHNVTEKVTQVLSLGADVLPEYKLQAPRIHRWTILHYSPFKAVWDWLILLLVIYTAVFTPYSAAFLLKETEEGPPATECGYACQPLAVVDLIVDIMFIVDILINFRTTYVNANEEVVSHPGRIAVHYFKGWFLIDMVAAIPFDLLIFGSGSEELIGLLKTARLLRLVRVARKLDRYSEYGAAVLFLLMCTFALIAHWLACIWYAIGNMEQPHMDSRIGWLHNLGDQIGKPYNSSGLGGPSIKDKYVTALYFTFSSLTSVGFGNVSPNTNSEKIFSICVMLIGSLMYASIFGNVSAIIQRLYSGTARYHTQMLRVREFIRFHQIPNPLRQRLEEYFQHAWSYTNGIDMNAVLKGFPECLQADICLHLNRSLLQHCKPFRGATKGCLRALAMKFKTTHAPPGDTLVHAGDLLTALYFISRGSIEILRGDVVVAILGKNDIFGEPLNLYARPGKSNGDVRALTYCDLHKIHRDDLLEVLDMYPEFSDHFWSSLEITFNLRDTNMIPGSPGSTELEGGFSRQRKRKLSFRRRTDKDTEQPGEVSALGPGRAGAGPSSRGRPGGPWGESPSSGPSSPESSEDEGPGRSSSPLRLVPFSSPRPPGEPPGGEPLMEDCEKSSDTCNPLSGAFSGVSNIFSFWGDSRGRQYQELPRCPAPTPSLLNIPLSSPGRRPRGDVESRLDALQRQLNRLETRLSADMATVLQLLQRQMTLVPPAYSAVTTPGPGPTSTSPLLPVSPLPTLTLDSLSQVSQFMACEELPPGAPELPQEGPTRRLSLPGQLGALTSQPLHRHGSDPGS
Consider `O=C(COc1ccc(Br)cc1)NCc1ccccn1`, for which the “hERG current change (%, negative = inhibition) at 10uM” value is reported as -8.53%.

`Cc1ccc(NC(=S)N/N=C2\CCCCC2C)cc1` (centres unmarked): the “hERG current change (%, negative = inhibition) at 10uM” value is recorded as -10.4%. As for `Cc1ccc(NC(=O)c2sc(N)nc2-c2ccc([N+](=O)[O-])cc2)cc1C`, the “hERG current change (%, negative = inhibition) at 10uM” value is recorded as 8.18%.

Regarding `CCO[C@@H]1OC(C(=O)N2CCOCC2)=C[C@H](C2CC2)[C@H]1CCCO`, the “hERG current change (%, negative = inhibition) at 10uM” value amounted to 11.6%. Then `O=C(c1ccco1)N1CCN(C(c2ccc(Cl)cc2)c2nnnn2CC2CCCO2)CC1` (centres unmarked), with -22.1%. For the compound `COc1ccc(C(=O)CCN2CCN(c3ccccc3F)CC2)cc1.Cl`, the “hERG current change (%, negative = inhibition) at 10uM” value was -71.5%.

As for `CCOc1ccc(C(=O)N(C)C2CCS(=O)(=O)C2)cc1` (centres unmarked), the “hERG current change (%, negative = inhibition) at 10uM” value was 18.3%. Then `COc1ccc([N+](=O)[O-])cc1N/C(=N/S(=O)(=O)c1ccccc1)c1ccccc1`, with -57.8%. For the compound `CCCOc1ccc(C(C(=O)OCCN(CC)CC)c2ccccc2)cc1.O=C(O)C(=O)O` (centres unmarked), the “hERG current change (%, negative = inhibition) at 10uM” value is on record as -43%. Then `COc1ccc(OC)c(CCNC(=O)Cn2nc(C)c3c(C)n(-c4ccccc4)nc3c2=O)c1`, with 5%.

Regarding `COc1ccc(CNC(=S)NCc2ccc(F)cc2)cc1OC`, the “hERG current change (%, negative = inhibition) at 10uM” value turned out to be -0.604%. Then `CCOc1ccc(NC(=O)N(CCC(C)C)C2CCN(C(C)=O)CC2)cc1`, with -9.87%; and `Cc1ncc(CN2CCN(Cc3ccc(F)cc3)C(CCO)C2)s1` (centres unmarked), with 9.56%. On to `Brc1ccc2nc(N3CCCC3)sc2c1`, for which the “hERG current change (%, negative = inhibition) at 10uM” value is recorded as 13%. For `Cc1cccc(-c2ccc3ncnc(NCc4cccs4)c3c2)c1`, the “hERG current change (%, negative = inhibition) at 10uM” value amounted to -8.55%. Then `Cc1ccc2c(c1)C1CN(C)CCC1N2C(=O)c1ccco1` (centres unmarked), with -7.26%. Then `CCOC(=O)c1ccc(-c2ccc(/C=C(\C#N)C(=O)NCc3cccs3)o2)cc1`, with 18%. As to `COc1ccc(-c2ccc(=O)n(Cc3ccc([N+](=O)[O-])cc3)n2)cc1`, the “hERG current change (%, negative = inhibition) at 10uM” value is -75%. As to `Cc1ccc(-c2nnc(SCC(=O)N(C)C)nc2-c2ccc(C)cc2)cc1`, the “hERG current change (%, negative = inhibition) at 10uM” value was -67.9%.

For the compound `CCN1/C(=C/C(=O)c2ccco2)Sc2ccccc21`, the “hERG current change (%, negative = inhibition) at 10uM” value is reported as 8.09%. Consider `CCCc1cc(=O)oc2cc(OCC(=O)N3CCN(Cc4ccc5c(c4)OCO5)CC3)ccc12`, for which the “hERG current change (%, negative = inhibition) at 10uM” value was -57%. As for `COc1ccc(C(C(=O)NC2CCCC2)N(C(=O)c2snc(C(N)=O)c2N)C2CCCC2)cc1OC` (centres unmarked), the “hERG current change (%, negative = inhibition) at 10uM” value is reported as 5.77%. For the compound `CC(C)OCCCn1c(=O)c2ccccc2n2c(CCC(=O)NCc3ccccn3)nnc12`, the “hERG current change (%, negative = inhibition) at 10uM” value stood at -14.4%.
